Experimental data reported in PubChem BioAssay AID1053173 (Broad Institute, 2014).
Hit rate of the full screen: of about 1,500 compounds, about 390 (26%) were called active. How the calls were made is not given here. Only a sample is shown. Results with a measured potency or affinity are listed apart.

Each compound was assayed against Histone-lysine N-methyltransferase NSD2 (Homo sapiens) (UniProt O96028) (assay: NSD2 methyltransferase inhibitors, dose response, biochemical, AlphaScreen, cherry-picked samples (AID 1053173;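 further: 0% = neutral control wells and -100% = positive control wells on each plate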)). Settings: NSD2 H4 peptide methylation, 120 min; series mostly up to 10 µM; activity change, negative = inhibition: at the top concentration.
Histone-lysine N-methyltransferase NSD2 (Homo sapiens), sequence (O96028 whole entry, looked up): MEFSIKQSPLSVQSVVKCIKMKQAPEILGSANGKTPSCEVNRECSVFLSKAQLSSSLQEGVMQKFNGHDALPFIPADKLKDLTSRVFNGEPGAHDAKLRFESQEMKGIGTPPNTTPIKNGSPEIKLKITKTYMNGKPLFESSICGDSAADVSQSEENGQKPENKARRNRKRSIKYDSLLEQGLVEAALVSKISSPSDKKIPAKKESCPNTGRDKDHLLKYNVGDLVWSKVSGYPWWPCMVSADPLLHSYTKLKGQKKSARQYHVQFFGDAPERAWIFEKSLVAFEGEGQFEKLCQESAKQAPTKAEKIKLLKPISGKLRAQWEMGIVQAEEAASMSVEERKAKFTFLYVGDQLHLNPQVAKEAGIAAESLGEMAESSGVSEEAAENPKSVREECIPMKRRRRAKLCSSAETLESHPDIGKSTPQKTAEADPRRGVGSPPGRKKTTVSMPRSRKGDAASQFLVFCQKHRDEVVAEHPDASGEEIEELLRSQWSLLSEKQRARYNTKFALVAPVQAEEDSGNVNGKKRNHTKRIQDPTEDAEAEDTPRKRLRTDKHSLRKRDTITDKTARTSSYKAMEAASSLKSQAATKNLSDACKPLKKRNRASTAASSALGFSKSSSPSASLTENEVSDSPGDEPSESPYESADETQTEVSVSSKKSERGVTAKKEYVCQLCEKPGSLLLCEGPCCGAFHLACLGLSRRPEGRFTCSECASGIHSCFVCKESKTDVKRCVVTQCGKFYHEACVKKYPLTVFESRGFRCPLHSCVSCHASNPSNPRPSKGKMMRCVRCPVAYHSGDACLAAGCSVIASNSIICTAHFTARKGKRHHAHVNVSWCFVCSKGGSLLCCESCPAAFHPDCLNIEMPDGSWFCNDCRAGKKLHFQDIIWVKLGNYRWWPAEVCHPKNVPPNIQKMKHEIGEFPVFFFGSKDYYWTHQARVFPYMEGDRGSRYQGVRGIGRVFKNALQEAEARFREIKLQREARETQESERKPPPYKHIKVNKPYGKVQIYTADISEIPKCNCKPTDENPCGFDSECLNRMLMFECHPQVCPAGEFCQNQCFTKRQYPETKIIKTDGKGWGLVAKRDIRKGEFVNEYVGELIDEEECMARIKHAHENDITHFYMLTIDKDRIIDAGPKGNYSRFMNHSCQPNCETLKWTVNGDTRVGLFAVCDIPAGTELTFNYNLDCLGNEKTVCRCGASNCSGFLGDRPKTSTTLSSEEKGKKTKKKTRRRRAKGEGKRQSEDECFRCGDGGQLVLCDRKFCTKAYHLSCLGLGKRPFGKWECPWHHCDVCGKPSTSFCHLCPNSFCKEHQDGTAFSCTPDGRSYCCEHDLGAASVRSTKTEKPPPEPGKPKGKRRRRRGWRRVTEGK

Activity change, negative = inhibition, inactive:
CC1(C)Cc2c(c(-c3ccco3)[nH]c(=O)c2C#N)CS1 0.181%, CCc1ccc(-c2cc(C)no2)cc1S(=O)(=O)N1CCN(c2ccc(F)cc2)CC1 -4.42%, COc1ccc(NC(=O)CC2C(=O)NCCN2C(=O)c2ccc(N(C)C)cc2)cc1 (stereo not drawn) -1.08%, Cc1cc(NC(=O)CSc2nc3ccccc3cc2C#N)no1 -0.11%, O=C(Nc1ccc(O)cc1)C1CC=CCC1 (stereo not drawn) -10.4%, CC1CN(Cc2nc3c(c(=O)n(C)c(=O)n3C)n2CCCc2ccccc2)CC(C)O1 (stereo not drawn) -1.88%, O=C(OCc1cccc2ccccc12)C1CC(=O)N(c2ccccc2)C1 (stereo not drawn) 3.19%, COc1cccc2c1N1C(=O)c3c(C(=O)O)cccc3C1CC2(C)C (stereo not drawn) 3.68%, COc1ccc(C2C(C(=O)c3ccco3)=C(O)C(=O)N2CC2CCCO2)cc1OC (stereo not drawn) -0.379%, CCOC(=O)c1c(NC(=O)COC)sc2c1CCCC2 10.5%, CCN(C(=S)Nc1ccc(C(C)=O)cc1)C1CCCCC1 -13.8%, CC1CN(Cc2cc(=O)n3ccsc3n2)CC(C)O1 (stereo not drawn) 0.845%, CC(C)CN(C(=O)COC(=O)c1ccc([N+](=O)[O-])s1)c1c(N)n(Cc2ccccc2)c(=O)[nH]c1=O -7.51%, COCCn1c(N)c(N(Cc2ccccc2)C(=O)c2cc(=O)[nH]c3ccccc23)c(=O)[nH]c1=O 0.044%, CCn1c(SCC(=O)N2CCCCC2)nc2c1c(=O)n(C)c(=O)n2C 6.67%, CCOC(=O)C1=C(C)N(C)C(=S)NC1c1ccccc1Cl (stereo not drawn) 9.94%, COc1cc(/C=C2\SC(N)=NC2=O)cc(Cl)c1O -7.1%, O=C(CCc1nnc(-c2ccccc2)o1)NCc1cc(F)ccc1F 3.74%, CCNC(=O)C1CCCN(C(=O)c2ccccc2OC(F)(F)F)CC1 (stereo not drawn) 2.17%, COc1ccc(NS(=O)(=O)c2cc(NC(=O)COc3ccccc3)ccc2N2CCOCC2)cc1 1.67%, O=C(CN1CCOCCOCCN(CC(=O)Nc2ccccc2)CCOCC1)Nc1ccccc1 4.89%, Cc1ccccc1N1CC(C(=O)Nc2ccc(S(=O)(=O)N3CCOCC3)cc2)CC1=O (stereo not drawn) 1.56%, Cc1ccc(S(=O)(=O)c2ccc(Cl)cc2)cc1S(=O)(=O)N1CCOCC1 5.97%, Cc1ccc(/C=N/NC(=O)c2cc3ccccc3cc2O)o1 -3.67%, CCN(Cc1ccccc1)Cc1c(C)[nH]c2c(C)c(C)ccc2c1=O 0.95%, CCCc1cc(=O)n(-c2nc3ccccc3s2)[nH]1 6.4%, CC1(C)Cc2c(c(-c3ccco3)[nH]c(=O)c2C#N)CO1 3.06%, O=C(CSc1nc(-c2ccccc2)c(-c2ccccc2)o1)N1CCCCC1 4.5%, CCOC(=O)c1ccc(N=c2scc(C)n2CC)cc1 -13.2%, CC1(C)CC(N=C2C=CC3=NC45CCCCC4CC4=C(CCCC4)N5C3=C2)CC(C)(C)N1 (stereo not drawn) -4.28%, COc1ccc(N=c2scc(C)n2CCCN2CCCC2=O)cc1 1.93%, CCOC(=O)Nc1ccc(=O)n(Cc2c(Cl)cccc2Cl)c1 4.15%, CN(C(=S)NC(=O)C1(C)CC1(Cl)Cl)c1ccccc1 (stereo not drawn) 6.66%, O=C(NNC(=O)c1ccc(Cl)nc1)c1ccc(Br)cc1 3.91%, Oc1ccc(/C=N/N2CCOCC2)c(O)c1O -4.15%, Nc1cc(=O)[nH]c(SCC(=O)Nc2ccc(Cl)c(Cl)c2)n1 -0.598%, Cc1ccc(NC(=S)N2CCC(NC(=O)c3ccc(F)cc3)CC2)cc1 4.5%, COCC(C)n1c(SCC(=O)NC2CCCCC2C)nc2ccccc2c1=O (stereo not drawn) -6.67%, Cc1cccc(-n2c(Cn3nc(C)c([N+](=O)[O-])c3C)n[nH]c2=S)c1 4.32%, Cc1csc(SCC(=O)Nc2ccc3c(c2)OCCO3)n1 -0.732%, COC(=O)c1ccccc1-c1ccc(C(c2c(C)[nH][nH]c2=O)c2c(C)[nH][nH]c2=O)o1 -2.23%, Cc1[nH][nH]c(=O)c1C(c1ccc(-c2ccc(C(=O)O)cc2)o1)c1c(C)[nH][nH]c1=O -3.01%, Cc1cccc(C(=O)NCc2nnc(SCC(=O)Nc3nnc(C)s3)n2C)c1 3.02%, O=c1c2cnn(-c3ccccc3)c2nc(-c2ccco2)n1-c1ccccc1 3.67%, Cc1ccc(S(=O)(=O)NC(C(=O)N2CCN(S(=O)(=O)c3cccc(F)c3)CC2)C(C)C)cc1 (stereo not drawn) 0.222%, COc1ccccc1OCC(=O)Nc1ccc(S(=O)(=O)N2CCCC2)cc1 1.45%, Cc1ccccc1NCC(=O)Nc1cc(S(=O)(=O)N2CCCCC2)ccc1C -1.45%, Cc1ccc(S(=O)(=O)N(C)CC(=O)NCCCn2ccnc2)cc1 -5.32%, CN(c1ccccc1)c1ncnc2c1ncn2C -5.28%, COc1ccc2c(c1)Cc1sc(NC(C)=O)nc1-2 -4.87%, Cc1nn(-c2ccccn2)c2c1C(=O)C(Br)CC2 (stereo not drawn) -4.7%, CC(=O)c1ccc(N(CC(=O)NCCc2ccccc2)C(=O)c2csnn2)cc1 0.43%, O=C(OCc1ccc([N+](=O)[O-])cc1)c1cc(=O)c2ccccc2o1 5.19%, COc1ccccc1N(CC(=O)NCC1CCCO1)C(=O)CNS(=O)(=O)c1ccc(C)cc1 (stereo not drawn) 1.22%, O=C1c2ccccc2C(=O)N1CCC(c1ccc(F)cc1)c1ccco1 (stereo not drawn) 1.01%, COc1ccc(Cc2nnc(NC(=O)C3CC(=O)N(c4ccc(OC)cc4)C3)s2)cc1 (stereo not drawn) -0.048%, O=C(CN(C(=O)c1csnn1)c1ccc(F)c(Cl)c1)NC1CCCCC1 0.495%, Cc1nc(N)sc1-c1nnc(SCC(=O)Nc2ccccc2C(F)(F)F)n1C -2.66%, CC1=NN(c2ccccc2)C(=O)/C1=C/N(C)C -4.42%, CC(C)(C)NC(=O)COC(=O)c1ccc2c(c1)C(=O)N(Cc1ccco1)C2=O -1.9%, Cn1c(=O)[nH]c(=O)c2c1nc(N/N=C/c1ccncc1)n2Cc1ccc(F)cc1 1.06%, Cc1ccc(-c2csc3nc(CN(C)Cc4ccccc4)[nH]c(=O)c23)cc1 -0.858%, CCC(CC)c1nnc(NC(=O)CCS(=O)(=O)Cc2ccccc2)s1 0.024%, CCCCn1cnc2c(=S)nc(N)[nH]c21 -2.03%, CCn1cc(/C=N\NC(=O)C2(C)CC2(Cl)Cl)c(C)n1 (stereo not drawn) 6.99%, NNC(=O)c1nc(-c2ccccc2)cc(-c2ccccc2)n1 -1.02%, CC12CCC(C)(c3nc4ccccc4nc31)C2(C)C -0.479%, Cc1cc(C)n(CCC(=O)N2CCN(S(=O)(=O)c3ccccc3)CC2)n1 5.12%
